Inconclusive results are not listed. Activity calls are given as the source filed them. How the source made its calls, unless noted: active means hit-call score of the fitted dose curve at least 0.9, where 1 is the maximum; inconclusive means response in the unintended direction; inactive means score below 0.9.
Assays:
[1] = read-out: Cytochrome P450 3A4 (Homo sapiens) (UniProt P08684); test: CLD_CYP3A4_24hr: CellzDirect (CLD) Gene Expression Assay for xenobiotic metabolism (CYP3A4) at 24 hours (AID 2283689)
In short: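 Primary human hepatocytes from two donors dosed daily with fresh compound for two days, 0.2% DMSO vehicle. CYP3A4 mRNA at 24 hr by qNPA chemiluminescence; gain-of-signal fit versus DMSO, cytotoxicity flagged by morphology.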

[2] = read-out: organic anion transporter (SLCO1B1), SLCO1B1 (gene 10599); test: CLD_SLCO1B1_24hr: CellzDirect (CLD) Gene Expression Assay for organic anion transporter (SLCO1B1) at 24 hours (AID 2283690)
In short: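 Primary human hepatocytes (two donor preparations) dosed daily for two days with chemicals at multiple concentrations, 0.2% DMSO vehicle. SLCO1B1 mRNA at 24 h measured by qNPA chemiluminescence; induction fitted relative to DMSO.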

[3] = read-out: alkyl and aryl transferase (GSTA2), GSTA2 (gene 2939); test: CLD_GSTA2_24hr: CellzDirect (CLD) Gene Expression Assay for alkyl and aryl transferase (GSTA2) at 24 hours (AID 2283693)
In short: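 Primary human hepatocytes (two donor preparations) dosed daily for two days with chemicals at multiple concentrations (vehicle 0.2% DMSO); GSTA2 mRNA at 24 h measured by qNPA chemiluminescence, gain-of-signal versus DMSO.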

[4] = read-out: ABC Transporter (ABCB1), ABCB1 (gene 5243); test: CLD_ABCB1_48hr: CellzDirect (CLD) Gene Expression Assay for ABC Transporter (ABCB1) at 48 hours (AID 2283695);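 on AC50: potency for induction meaning increase of mRNA over DMSO vehicle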
In short: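 Primary human hepatocytes from two donor preparations dosed daily on two consecutive days with 0.2% DMSO vehicle. Harvest at 48 h. ABCB1 mRNA quantified by qNPA with chemiluminescence and fitted for gain of signal versus DMSO.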

[5] = read-out: glucuronosyltransferase (UGT1A1), UGT1A1 (gene 54658); test: CLD_UGT1A1_24hr: CellzDirect (CLD) Gene Expression Assay for glucuronosyltransferase (UGT1A1) at 24 hours (AID 2283696)
In short: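 Primary human hepatocytes from two donor preparations were dosed (0.2% DMSO vehicle) and harvested at 24 h; UGT1A1 mRNA induction was quantified by chemiluminescent qNPA, fitted as gain relative to DMSO.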

[6] = read-out: xenobiotic metabolism (CYP1A2), CYP1A2 (gene 1544); test: CLD_CYP1A2_48hr: CellzDirect (CLD) Gene Expression Assay for xenobiotic metabolism (CYP1A2) at 48 hours (AID 2283703)
In short: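 Primary human hepatocytes from two donor preparations were dosed daily for two days at multiple concentrations in 0.2% DMSO vehicle. CYP1A2 mRNA was measured at 48 hours by chemiluminescent quantitative nuclease protection assay, with gain of signal fitted versus DMSO and cytotoxicity annotated from morphology.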

[7] = read-out: Broad substrate specificity ATP-binding cassette transporter ABCG2 (Homo sapiens) (UniProt Q9UNQ0); test: CLD_ABCG2_48hr: CellzDirect (CLD) Gene Expression Assay for ABC Transporter (ABCG2) at 48 hours (AID 2283704);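 on AC50: potency for induction of ABCG2 mRNA above the DMSO baseline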
In short: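 Primary human hepatocytes from two donors, dosed daily for 2 days, 0.2% DMSO vehicle, several concentrations. ABCG2 mRNA at 48 h by qNPA chemiluminescence, gain fitted versus DMSO; cytotoxicity flagged by morphology.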

[8] = read-out: xenobiotic metabolism (CYP1A1), CYP1A1 (gene 1543); test: CLD_CYP1A1_48hr: CellzDirect (CLD) Gene Expression Assay for xenobiotic metabolism (CYP1A1) at 48 hours (AID 2283705)
In short: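 Primary human hepatocytes from two donors dosed daily for two days at multiple concentrations, 0.2% DMSO vehicle; CYP1A1 mRNA induction at 48 h by qNPA chemiluminescence. Cytotoxicity noted by phase-contrast morphology.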

[9] = read-out: organic anion transporter (SLCO1B1), SLCO1B1 (gene 10599); test: CLD_SLCO1B1_48hr: CellzDirect (CLD) Gene Expression Assay for organic anion transporter (SLCO1B1) at 48 hours (AID 2283707)
In short: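 Primary human hepatocytes from two donor preparations dosed daily for two days with multiple concentrations, 0.2% DMSO vehicle. SLCO1B1 mRNA at 48 h by quantitative nuclease protection assay, chemiluminescence; gain-of-signal fitted versus DMSO.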

[10] = read-out: alkyl and aryl transferase (GSTA2), GSTA2 (gene 2939); test: CLD_GSTA2_48hr: CellzDirect (CLD) Gene Expression Assay for alkyl and aryl transferase (GSTA2) at 48 hours (AID 2283708);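 further: active means mRNA induction above DMSO vehicle baseline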
In short: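 Primary human hepatocytes dosed daily for two days (0.2% DMSO vehicle), harvested at 48 h. GSTA2 mRNA induction measured by quantitative nuclease protection assay with chemiluminescent imaging, fitted for gain of signal relative to DMSO.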

[11] = read-out: sulfotransferase (SULT2A), SULT2A1 (gene 6822); test: CLD_SULT2A_48hr: CellzDirect (CLD) Gene Expression Assay for sulfotransferase (SULT2A) at 48 hours (AID 2283710);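 further: hits raise SULT2A1 transcript above the 0.2% DMSO vehicle baseline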
In short: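 Primary human hepatocytes (two donor preparations) dosed daily for two days with chemicals at multiple concentrations, vehicle 0.2% DMSO; SULT2A1 mRNA induction at 48 h by quantitative nuclease protection assay, chemiluminescent read-out, fitted for gain of signal versus DMSO.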

[12] = read-out: HMG-CoA synthase (HMGCS2), HMGCS2 (gene 3158); test: CLD_HMGCS2_48hr: CellzDirect (CLD) Gene Expression Assay for HMG-CoA synthase (HMGCS2) at 48 hours (AID 2283711)
In short: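 Primary human hepatocytes from two donors dosed daily for two days, 0.2% DMSO vehicle. HMGCS2 mRNA measured 48 h after dosing by quantitative nuclease protection assay with chemiluminescent read-out; induction fitted relative to DMSO, cytotoxicity flagged by microscopy.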

[13] = STM_H9_OrnithineISnorm_perc: Stemina devTOX quickPredict H9 human embryonic stem cell (hESC)-based Assay for Ornithine (ORN) Metabolite Biomarker, Normalized (AID 2283712; active means hit-call score of the fitted dose curve at least 0.9, where 1 is the maximum; inactive means score below 0.9;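 further: ornithine released into spent medium during last day measured by mass spectrometry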)
In short: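 Undifferentiated pluripotent H9 hESCs were exposed to compound for 72h, with media and compound replaced every 24h. Ornithine in final 24-h conditioned media was measured by UPLC-HRMS, normalized to 13C-labeled spike-in standard and to median 0.1% DMSO control.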

[14] = STM_H9_CystineISnorm_perc: Stemina devTOX quickPredict H9 human embryonic stem cell (hESC)-based Assay for Cystine (CYSS) Metabolite Biomarker, Normalized (AID 2283713; active means hit-call score of the fitted dose curve at least 0.9, where 1 is the maximum; inactive means score below 0.9)
In short: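 Undifferentiated H9 hESCs were exposed to compound for 72h, with medium and compound replaced every 24h. Final-24h conditioned medium was deproteinized and analyzed by UPLC-HRMS. Cystine EIC area was normalized to spiked C13 standard and 0.1% DMSO median.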

[15] = read-out: Cytochrome P450 2B6 (Homo sapiens) (UniProt P20813); test: CLD_CYP2B6_48hr: CellzDirect (CLD) Gene Expression Assay for xenobiotic metabolism (CYP2B6) at 48 hours (AID 2283699);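 further: actives raise transcript level above DMSO so potency reflects induction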
In short: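 Primary human hepatocytes dosed daily for two days over multiple concentrations, 0.2% DMSO vehicle; CYP2B6 mRNA quantified at 48 h by qNPA chemiluminescence. Induction fitted as gain of signal versus DMSO; cytotoxicity annotated by morphology.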

[16] = CLD_ACTIN_48hr: CellzDirect (CLD) Gene Expression Assay for Baseline Control (Actin) at 48 hours (AID 2283702)
In short: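 Primary human hepatocytes (two donor preparations) dosed daily for two days with ToxCast chemicals at multiple concentrations versus 0.2% DMSO vehicle; harvested at 48 h. Actin mRNA measured as a background control by quantitative nuclease protection assay with chemiluminescence.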

[17] = read-out: glucuronosyltransferase (UGT1A1), UGT1A1 (gene 54658); test: CLD_UGT1A1_48hr: CellzDirect (CLD) Gene Expression Assay for glucuronosyltransferase (UGT1A1) at 48 hours (AID 2283709);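 further: actives increase expression relative to DMSO so potency refers to induction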
In short: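 Human primary hepatocytes dosed daily for two days (0.2% DMSO vehicle), harvested at 48 h. UGT1A1 mRNA induction measured by quantitative nuclease protection assay with chemiluminescence; gain of signal versus DMSO; cytotoxicity flagged from morphology.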

[18] = CEETOX_H295R_MTT_cell_viability: Viability Assessment in the CeeTox HT-H295R MTT Assay (AID 2283718; active means hit-call score of the fitted dose curve at least 0.9, where 1 is the maximum; inactive means score below 0.9;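 on AC50: curve fitted both ways so AC50 may mark viability loss or gain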)
In short: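 MTT reduction (0.5 mg/ml, 4 h at 37 C; absorbance at 570 and 650 nm) gave viability as background-corrected percent change versus controls. H295R cells had 48 h forskolin (10 uM) prestimulation, then 48 h chemical exposure at 0.1% DMSO.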

[19] = read-out: Cytochrome P450 2C19 (Homo sapiens) (UniProt P33261); test: CLD_CYP2C19_48hr: CellzDirect (CLD) Gene Expression Assay for xenobiotic metabolism (CYP2C19) at 48 hours (AID 2283700);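 further: fitted upward so actives raise CYP2C19 mRNA above the 0.2% DMSO vehicle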
In short: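 Primary human hepatocytes (two donor preparations) dosed daily for two days, harvested at 48 h; CYP2C19 mRNA induction measured by qNPA chemiluminescence. Gain-of-signal fitted relative to 0.2% DMSO vehicle as baseline.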

[20] = read-out: Cytochrome P450 2C9 (Homo sapiens) (UniProt P11712); test: CLD_CYP2C9_48hr: CellzDirect (CLD) Gene Expression Assay for xenobiotic metabolism (CYP2C9) at 48 hours (AID 2283701; active means hit-call score of the fitted dose curve at least 0.9, where 1 is the maximum; inactive means score below 0.9)
In short: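 Primary human hepatocytes (two donor preparations) dosed daily for two days with test chemicals, 0.2% DMSO vehicle; harvested at 48 h. mRNA induction quantified by qNPA chemiluminescence, fitted for gain of signal against DMSO baseline; cytotoxicity annotated from phase-contrast morphology.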

Measured: AC50

Chain of Cytochrome P450 3A4 (Homo sapiens) (P08684 whole entry, looked up): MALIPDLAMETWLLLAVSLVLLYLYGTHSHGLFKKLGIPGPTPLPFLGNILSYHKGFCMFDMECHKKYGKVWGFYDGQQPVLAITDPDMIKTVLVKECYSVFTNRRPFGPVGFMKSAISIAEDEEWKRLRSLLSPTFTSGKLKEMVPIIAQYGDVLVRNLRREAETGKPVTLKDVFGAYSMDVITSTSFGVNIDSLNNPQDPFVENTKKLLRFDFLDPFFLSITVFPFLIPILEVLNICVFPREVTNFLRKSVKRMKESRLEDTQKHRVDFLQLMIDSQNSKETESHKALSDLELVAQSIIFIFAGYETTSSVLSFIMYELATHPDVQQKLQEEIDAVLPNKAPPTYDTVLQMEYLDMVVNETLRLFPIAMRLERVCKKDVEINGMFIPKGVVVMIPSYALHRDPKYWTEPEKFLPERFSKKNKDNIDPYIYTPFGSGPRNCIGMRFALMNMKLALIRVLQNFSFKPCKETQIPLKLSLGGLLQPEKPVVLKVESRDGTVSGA
Chain of Broad substrate specificity ATP-binding cassette transporter ABCG2 (Homo sapiens) (Q9UNQ0 whole entry, looked up): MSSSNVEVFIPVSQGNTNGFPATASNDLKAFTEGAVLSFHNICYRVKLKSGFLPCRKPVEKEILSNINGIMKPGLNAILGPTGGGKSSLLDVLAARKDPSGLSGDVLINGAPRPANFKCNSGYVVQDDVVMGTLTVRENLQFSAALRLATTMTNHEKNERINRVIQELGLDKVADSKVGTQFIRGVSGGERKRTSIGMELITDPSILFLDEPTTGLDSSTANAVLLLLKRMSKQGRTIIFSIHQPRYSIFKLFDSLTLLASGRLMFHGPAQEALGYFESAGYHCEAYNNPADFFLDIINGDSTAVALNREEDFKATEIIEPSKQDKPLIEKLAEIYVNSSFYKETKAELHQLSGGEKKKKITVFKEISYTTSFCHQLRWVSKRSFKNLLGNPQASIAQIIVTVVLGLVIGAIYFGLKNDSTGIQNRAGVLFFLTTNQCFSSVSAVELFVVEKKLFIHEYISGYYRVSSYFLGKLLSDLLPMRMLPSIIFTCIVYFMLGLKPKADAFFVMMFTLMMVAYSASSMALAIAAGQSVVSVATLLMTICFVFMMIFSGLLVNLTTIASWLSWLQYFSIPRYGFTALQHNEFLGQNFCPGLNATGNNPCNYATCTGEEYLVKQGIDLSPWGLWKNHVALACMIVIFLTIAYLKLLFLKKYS
Chain of Cytochrome P450 2C19 (Homo sapiens) (P33261 whole entry, looked up): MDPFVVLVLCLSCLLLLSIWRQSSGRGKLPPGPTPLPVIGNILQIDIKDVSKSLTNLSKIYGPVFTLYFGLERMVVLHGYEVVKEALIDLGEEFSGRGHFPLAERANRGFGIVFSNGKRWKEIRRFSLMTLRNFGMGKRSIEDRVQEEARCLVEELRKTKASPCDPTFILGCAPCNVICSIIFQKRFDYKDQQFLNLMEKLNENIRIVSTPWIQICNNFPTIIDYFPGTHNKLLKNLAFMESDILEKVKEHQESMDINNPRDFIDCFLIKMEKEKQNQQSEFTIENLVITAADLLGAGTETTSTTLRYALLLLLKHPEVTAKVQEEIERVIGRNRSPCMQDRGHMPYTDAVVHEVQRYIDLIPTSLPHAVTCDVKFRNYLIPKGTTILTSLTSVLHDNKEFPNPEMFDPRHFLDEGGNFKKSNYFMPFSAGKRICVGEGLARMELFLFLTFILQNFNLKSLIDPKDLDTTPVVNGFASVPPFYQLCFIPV

COC(=O)N(OC)c1ccccc1COc1ccn(-c2ccc(Cl)cc2)n1
active: [1] 3.73 µM | [6] 0.54 µM | [7] 20 µM | [8] 1.9 µM | [10] 33.8 µM | [11] 9.28 µM | [13] 0.85 µM | [14] 0.743 µM
inactive: [2] | [3] | [4] | [5] | [9] | [12]

CNC(=O)ON=CC(C)(C)SC
inactive: [1] | [2] | [3] | [4] | [5] | [15] | [16] | [10] | [17]

OC(c1ccc(Cl)cc1)(c1cncnc1)c1ccccc1Cl (configuration not stated)
active: [1] 0.542 µM | [4] 17.2 µM | [15] 0.483 µM | [7] 33.4 µM | [10] 15.8 µM | [13] 50 µM | [18] 77.2 µM
inactive: [3] | [5] | [16] | [8] | [17] | [11]

N#Cc1cc(Br)c(O)c(Br)c1
inactive: [2] | [3] | [4] | [5] | [7] | [8] | [10] | [17] | [11]

COc1ccc(C(c2ccc(OC)cc2)C(Cl)(Cl)Cl)cc1
inactive: [2] | [3] | [4] | [19] | [20] | [11] | [13] | [14]
active: [5] 20 µM | [15] 6.44 µM | [6] 8.31 µM | [8] 20 µM | [17] 8.36 µM

Fc1ccc(Oc2ccnc3cc(Cl)cc(Cl)c23)cc1
inactive: [3] | [4] | [5] | [20] | [7] | [8] | [9] | [10] | [17] | [11]
active: [6] 3.98 µM

CC(C)Oc1cc(-n2nc(C(C)(C)C)oc2=O)c(Cl)cc1Cl
inactive: [4] | [5] | [20] | [7] | [10] | [17] | [18]
active: [1] 1.9 µM | [6] 6.1 µM | [8] 4.01 µM | [11] 2.92 µM

CCNc1nc(Cl)nc(NC(C)C)n1
active: [1] 20 µM | [5] 6.52 µM | [6] 10.2 µM | [8] 20 µM | [17] 9.63 µM | [13] 0.12 µM | [14] 42.3 µM
inactive: [3] | [4] | [20] | [9] | [10] | [11] | [18]

COc1nc(NC(C)C)nc(NC(C)C)n1
active: [1] 1.9 µM | [6] 7.97 µM | [8] 4.52 µM | [14] 13.5 µM
inactive: [4] | [5] | [19] | [20] | [9] | [17] | [11] | [13] | [18]

Cc1ccc(-c2c(Cl)nc(C#N)n2S(=O)(=O)N(C)C)cc1
inactive: [1] | [3] | [4] | [5] | [16] | [6] | [10]
active: [8] 20 µM

CCCC1COC(Cn2cncn2)(c2ccc(Cl)cc2Cl)O1 (configuration not stated)
active: [1] 1.59 µM | [6] 5.36 µM | [8] 20 µM | [13] 85.5 µM | [14] 33.6 µM
inactive: [4] | [5] | [7] | [10] | [17] | [11] | [18]

CN(C)C(=S)SSC(=S)N(C)C
inactive: [1] | [3] | [16] | [7] | [10]
active: [6] 34 µM | [8] 29.7 µM | [13] 17.7 µM | [14] 14.5 µM

CC1=C(C(=O)Nc2ccccc2)SCCO1
active: [1] 6.76 µM | [6] 31.1 µM | [8] 36.1 µM
inactive: [5] | [17] | [18]

COP(=S)(OC)Oc1nc(Cl)c(Cl)cc1Cl
active: [1] 3.97 µM | [6] 5.26 µM
inactive: [3] | [4] | [5] | [20] | [7] | [8] | [9] | [10] | [17] | [18]

CC(Oc1ccc(Cl)cc1Cl)C(=O)O (configuration not stated)
inactive: [3] | [5] | [20] | [6] | [10] | [17] | [11] | [12]

Source: PubChem BioAssay (EPA / NIEHS)
